Assay results from PubChem BioAssay AID504361 (National Center for Advancing Translational Sciences (NCATS), 2011).
Inconclusive results are not listed. The source made the active and inactive calls. The call rests on the fitted dose curve; in most records, active means well fitted curve in the direction sought with a large enough effect; inconclusive means small, poorly fitted or top-dose-only effect, or effect the other way, or another doubt; inactive means no such curve, though single readings can be large or run the other way.

Test: qHTS Assay for Identifying a Potential Treatment of Ataxia-Telangiectasia: Secondary assay (no NCS) SAR for Probe
From the text: NIH Chemical Genomics Center [NCGC] NIH Molecular Libraries Probe Centers Network [MLPCN] MLPCN Grant: MH089030-01 Assay Submitter (PI): Wei Zheng and Yosef Shiloh Ataxia-telangiectasia (A-T) is a devastating and progressive disease for which, there is no cure. Although A-T is a multisystem disease, it is stereotyped characterized by its neurological symptoms such as truncal ataxia, due to cerebellar cortical degeneration of the Purkinje and granule cells. Other symptoms of A-T are telangiectasias (dilated blood vessels), primary immunodeficiency, marked sensitivity to ionizing radiation (IR), chromosomal instability and predisposition to cancer. The underlying genetic cause of A-T is null mutations in the ATM (A-T mutated) gene. ATM is a nuclear serine/threonine kinase that functions as a master regulator of the cellular responses to double strand breaks (DSBs) in the DNA. Upon activation by DSBs, ATM phosphorylates a plethora of downstream targets, including KAP-1 on Ser82452. […] To screen for small molecules that will compensate for the loss of ATM in cells derived from A-T patients, we monitored KAP-1 phosphorylation as a readout for ATM-like activity using an AlphaLISA assay. […]
qHTS Assay Protocol: Step,Parameter,Value,Description 1. […] Readout, EnVision, EnVision plate reader. […] EnVision protocol for 1536-well AlphaScreen read (30ms excitation, 100ms read), about 10 min/plate.

**Q.** For `CC(=O)c1c(O)c(C)c(O)c(Cc2c(O)c3c(c(C(=O)/C=C/c4ccccc4)c2O)OC(C)(C)C=C3)c1O`, which outcome is on record?
**A.** inactive
